Assay results as given in PubChem BioAssay (NCI).
The panel holds about 83,000 compounds, 20% with a hit somewhere; the sample as a whole holds those more often.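 A percent growth of 40 corresponds to 60% growth inhibition; 0 means no net growth; -100 means all cells died. Active threshold: below 10.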 Activity calls are given as the source filed them.

Legend:
Assay in all cases: NCI-60 one-dose screen, 48 h (100 = growth as untreated, 0 = no growth, -100 = all killed)
Settings in all cases: 10 µM unless noted
DU-145 prostate = system: DU-145 prostate
K-562 leukemia = system: K-562 leukemia
MALME-3M melanoma = system: MALME-3M melanoma
MDA-MB-231 breast = system: MDA-MB-231 breast
RXF 393 renal = system: RXF 393 renal
SF-268 CNS = system: SF-268 CNS
SF-295 CNS = system: SF-295 CNS
UACC-257 melanoma = system: UACC-257 melanoma
M14 melanoma = system: M14 melanoma
HCT-15 colon = system: HCT-15 colon
HT29 colon = system: HT29 colon
SNB-75 CNS = system: SNB-75 CNS
SNB-19 CNS = system: SNB-19 CNS
U251 CNS = system: U251 CNS
PC-3 prostate = system: PC-3 prostate
SK-MEL-5 melanoma = system: SK-MEL-5 melanoma
UACC-62 melanoma = system: UACC-62 melanoma
LOX IMVI melanoma = system: LOX IMVI melanoma
SK-MEL-28 melanoma = system: SK-MEL-28 melanoma
SF-539 CNS = system: SF-539 CNS

Measured: growth

C[C@]12CC[C@H]3[C@@H](CC[C@]4(O)C[C@@H](O[C@@H]5O[C@H](CO)[C@@H](O[C@@H]6OC[C@@H](O)[C@H](O)[C@H]6O)[C@H](O)[C@H]5O)CC[C@]34C=O)[C@@]1(O)CC[C@@H]2C1=CC(=O)OC1
inactive: MDA-MB-231 breast 42.2% | M14 melanoma 23.8% | SNB-75 CNS 28% | SNB-19 CNS 26% | SK-MEL-28 melanoma 41.6%
active: DU-145 prostate -62.4% | K-562 leukemia 4.28% | MALME-3M melanoma -25% | RXF 393 renal -19.4% | SF-268 CNS -44.6% | SF-295 CNS 8.52% | UACC-257 melanoma -3.23% | HCT-15 colon -9.5% | HT29 colon 3.12% | U251 CNS 4.09% | PC-3 prostate 4.54% | SK-MEL-5 melanoma -14.1% | UACC-62 melanoma 1.05% | LOX IMVI melanoma -37.3%

C=CCCCN=C=S
inactive: DU-145 prostate 60.5% | K-562 leukemia 59.8% | MALME-3M melanoma 76.7% | MDA-MB-231 breast 68.3% | RXF 393 renal 80% | SF-268 CNS 77.4% | SF-295 CNS 92.4% | UACC-257 melanoma 62.5% | M14 melanoma 60.9% | HCT-15 colon 55.4% | HT29 colon 37.4% | SNB-75 CNS 64.2% | SNB-19 CNS 84.2% | U251 CNS 79.5% | PC-3 prostate 87% | SK-MEL-5 melanoma 95.1% | UACC-62 melanoma 63.4% | LOX IMVI melanoma 53.8% | SK-MEL-28 melanoma 83.2%

COc1cc2c(cc1OCCCCn1c(-c3cccs3)nc3ccccc31)N=C[C@@H]1CCCN1C2=O
active: K-562 leukemia -26.7% | MALME-3M melanoma -77% | MDA-MB-231 breast -18.6% | RXF 393 renal -60.4% | SF-268 CNS -7.58% | SF-295 CNS -8% | SF-539 CNS -25.3% | M14 melanoma -46.2% | HT29 colon 2.34% | SNB-75 CNS -65.4% | U251 CNS -2.52% | PC-3 prostate -4.05% | SK-MEL-5 melanoma -80% | UACC-62 melanoma -91.1% | LOX IMVI melanoma -48.9% | SK-MEL-28 melanoma -37.4%
inactive: DU-145 prostate 10.7% | SNB-19 CNS 10.5%

COc1cc2c(cc1OCCCCCn1c(-c3ccco3)nc3ccccc31)N=C[C@@H]1CCCN1C2=O
inactive: DU-145 prostate 29.3% | SNB-19 CNS 23.3% | PC-3 prostate 17.5%
active: K-562 leukemia 5.85% | MALME-3M melanoma -47.8% | MDA-MB-231 breast 9.17% | RXF 393 renal -40.4% | SF-268 CNS 8.92% | SF-295 CNS 9.61% | SF-539 CNS 1.5% | M14 melanoma -23% | HCT-15 colon 7.84% | HT29 colon 1.38% | SNB-75 CNS -64.2% | U251 CNS 8.03% | SK-MEL-5 melanoma -17% | UACC-62 melanoma -86.9% | LOX IMVI melanoma -31.6% | SK-MEL-28 melanoma -58.6%

COc1ccc(C2=N[C@@H](Cc3ccccc3)C(=O)Nc3ccsc32)cc1
inactive: DU-145 prostate 71.3% | K-562 leukemia 16.2% | MALME-3M melanoma 48.6% | MDA-MB-231 breast 55.9% | RXF 393 renal 34.3% | SF-268 CNS 55.1% | SF-295 CNS 37% | SF-539 CNS 44.9% | UACC-257 melanoma 44% | M14 melanoma 20.7% | HT29 colon 17.9% | SNB-19 CNS 69.8% | U251 CNS 42.7% | PC-3 prostate 59.1% | SK-MEL-5 melanoma 34.9% | UACC-62 melanoma 16.9% | LOX IMVI melanoma 47.6% | SK-MEL-28 melanoma 54.5%

COc1ccc(O)c(CNC(=O)CN2CCCC2=O)c1
inactive: DU-145 prostate 108% | K-562 leukemia 99.4% | MALME-3M melanoma 96.6% | MDA-MB-231 breast 96.5% | RXF 393 renal 109% | SF-268 CNS 96.8% | SF-295 CNS 103% | UACC-257 melanoma 104% | M14 melanoma 98% | HCT-15 colon 103% | HT29 colon 104% | SNB-75 CNS 81.3% | SNB-19 CNS 103% | U251 CNS 103% | PC-3 prostate 92.1% | SK-MEL-5 melanoma 107% | UACC-62 melanoma 96.6% | LOX IMVI melanoma 99.4% | SK-MEL-28 melanoma 99.4%

CCCCCCCOC(C(=O)OCCN(CC)CC)(c1ccccc1)c1ccccc1
inactive: DU-145 prostate 86.9% | K-562 leukemia 56.6% | MALME-3M melanoma 100% | MDA-MB-231 breast 82.5% | RXF 393 renal 92.4% | SF-268 CNS 87.9% | SF-295 CNS 123% | SF-539 CNS 96.9% | M14 melanoma 90.5% | HCT-15 colon 49.9% | HT29 colon 31.4% | SNB-75 CNS 86.1% | SNB-19 CNS 94% | U251 CNS 77.8% | PC-3 prostate 61.2% | SK-MEL-5 melanoma 78.2% | UACC-62 melanoma 103% | LOX IMVI melanoma 92.2% | SK-MEL-28 melanoma 96%

CC(=O)O[C@H](C[C@H](C(C)C)N(C)C(=O)[C@@H](NC(=O)[C@H]1CCCCN1C)C(C)C)c1nc(C(=O)N[C@@H](Cc2ccccc2)C[C@H](C)C(=O)O)c(C(C)C)s1
inactive: MALME-3M melanoma 64.9% | MDA-MB-231 breast 12.9% | RXF 393 renal 44.1% | SF-268 CNS 27.7% | UACC-257 melanoma 41.5% | SNB-75 CNS 22.6% | SNB-19 CNS 27.6% | U251 CNS 15.4% | PC-3 prostate 29.9% | UACC-62 melanoma 31.1% | LOX IMVI melanoma 10.5% | SK-MEL-28 melanoma 60.9%
active: DU-145 prostate -0.791% | K-562 leukemia 6.34% | SF-295 CNS -0.193% | SF-539 CNS -10.7% | M14 melanoma 4.52% | HT29 colon 2.43% | SK-MEL-5 melanoma -43.9%

Nc1cc2nc3ccccc3nc2cc1N
inactive: DU-145 prostate 91.5% | K-562 leukemia 59.8% | MALME-3M melanoma 122% | MDA-MB-231 breast 86.9% | RXF 393 renal 81.5% | SF-268 CNS 92.4% | SF-295 CNS 89.8% | SF-539 CNS 95.4% | M14 melanoma 109% | HT29 colon 105% | SNB-75 CNS 85.5% | SNB-19 CNS 85.6% | U251 CNS 77.2% | PC-3 prostate 79.3% | SK-MEL-5 melanoma 87% | LOX IMVI melanoma 80.8% | SK-MEL-28 melanoma 129%

CCCCOc1ccc(C(N)Cc2ccccc2)cc1 (stereo unspecified)
inactive: DU-145 prostate 109% | K-562 leukemia 54.2% | MALME-3M melanoma 106% | MDA-MB-231 breast 75.1% | RXF 393 renal 104% | SF-268 CNS 85.4% | SF-295 CNS 113% | SF-539 CNS 102% | M14 melanoma 87.1% | HCT-15 colon 84.9% | HT29 colon 75.4% | SNB-75 CNS 71.2% | SNB-19 CNS 97% | U251 CNS 88.1% | PC-3 prostate 79.5% | SK-MEL-5 melanoma 92.8% | UACC-62 melanoma 105% | LOX IMVI melanoma 80% | SK-MEL-28 melanoma 105%

c1ccc(COc2ccc3[nH]cc(CCN(Cc4ccccc4)Cc4ccccc4)c3c2)cc1
inactive: DU-145 prostate 98.8% | K-562 leukemia 71.1% | MALME-3M melanoma 91.3% | MDA-MB-231 breast 83.3% | RXF 393 renal 91.2% | SF-268 CNS 92.4% | SF-295 CNS 91.4% | SF-539 CNS 97.1% | M14 melanoma 98.6% | HCT-15 colon 47.2% | HT29 colon 83.5% | SNB-75 CNS 89.2% | SNB-19 CNS 104% | U251 CNS 81.6% | PC-3 prostate 57.7% | SK-MEL-5 melanoma 88.3% | LOX IMVI melanoma 81.8% | SK-MEL-28 melanoma 104%

ClC1=C(Cl)C(Cl)(C2(Cl)C(Cl)=C(Cl)C(Cl)=C2Cl)C(Cl)=C1Cl
active: DU-145 prostate -43.1% | K-562 leukemia -24.6% | MALME-3M melanoma -67.5% | MDA-MB-231 breast -29.3% | RXF 393 renal -83.2% | SF-268 CNS -46.4% | SF-539 CNS -59% | UACC-257 melanoma -60.4% | M14 melanoma -57.6% | HT29 colon -64.2% | U251 CNS -11.3% | PC-3 prostate -8.81% | SK-MEL-5 melanoma -21.8% | UACC-62 melanoma -18.6% | LOX IMVI melanoma -85.5% | SK-MEL-28 melanoma -18.1%
inactive: SF-295 CNS 89.6% | SNB-75 CNS 62% | SNB-19 CNS 10.5%

COc1cc(/C=C\c2cc(OC)c(OC)c(OC)c2)cc(N/C=C\C(=O)c2cc(OC)c(OC)c(OC)c2)c1OC
inactive: DU-145 prostate 27.2% | K-562 leukemia 16.2% | MALME-3M melanoma 25.9% | MDA-MB-231 breast 42.7% | RXF 393 renal 17.4% | SF-268 CNS 41.1% | UACC-257 melanoma 68.1% | HCT-15 colon 19.6% | SNB-19 CNS 43.4% | U251 CNS 31% | PC-3 prostate 21.1% | UACC-62 melanoma 16.8% | LOX IMVI melanoma 28.6%
active: SF-539 CNS -9.74% | M14 melanoma 2.89% | HT29 colon 3.93% | SNB-75 CNS -6.67% | SK-MEL-5 melanoma 5.18%
